A number with no mark means an inactive call. Records with an inconclusive call do not appear. A call without a number means that no potency is given here. Calls of active or inactive are those of the source. Unless noted, calls follow the shape of the full dose curve.
Key:
[1] = Nuclear factor erythroid 2-related factor 2/antioxidant responsive element (Nrf2/ARE) small molecule agonists: qHTS cell viability counter screen in human keratinocytes (AID 1919968; active = well fitted curve in the direction sought with a large enough effect in the repeat runs; an effect the other way counts as inactive or inconclusive; also: nearly all actives have a fitted effect of over 55% in size; also: potency is read from the fitted curve at half-maximal effect)
Procedure, shortened: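 KeratinoSens cells (HaCaT keratinocytes stably carrying an ARE-luciferase reporter) were seeded at 1,500 cells/well and rested 5 h at 37 C/5% CO2. They were then exposed to compounds in DMSO for 23 h. Viability was read by CellTiter-Fluor fluorescence after 1 h.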

[2] = Nuclear factor erythroid 2-related factor 2/antioxidant responsive element (Nrf2/ARE) small molecule agonists: luciferase reporter gene qHTS assay in human keratinocytes (AID 1919969); also: nearly all actives have a fitted effect of over 35% in size; also: potency is read from the fitted curve at half-maximal effect
[3] = molecular target: Gonadotropin-releasing hormone receptor (Homo sapiens) (UniProt P30968); assay: Human gonadotropin-releasing hormone receptor (GnRHR) small molecule agonists, calcium flux assay in GnRHR-HEK293 cells (AID 1920063); also: nearly all actives have a fitted effect of over 35% in size
Procedure, shortened: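 HEK293 cells stably expressing human GnRHR were plated 18 h at 37 °C, loaded with calcium dye 1 h at 37 °C, then given compound in agonist mode; fluorescence (Ex/Em 480/540) read kinetically for 3 min at 1 s intervals.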

[4] = molecular target: KiSS-1 receptor (Homo sapiens) (UniProt Q969F8); assay: Human kisspeptin (KISS1R) small molecule agonists, calcium flux assay in KISS1R-HEK293 cells (AID 1920064; active = well fitted curve in the direction sought with a large enough effect in the repeat runs; an effect the other way counts as inactive or inconclusive)
Procedure, shortened: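 HEK293 cells stably expressing human KISS1R were plated 18 h at 37 °C, loaded with calcium dye for 1 h at 37 °C, then given compound by pin tool. Fluorescence (Ex/Em 480/540) was read kinetically for 3 min.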

[5] = G protein-coupled receptor (GPCR) small molecule agonists, calcium flux assay: HEK293 wild type cell line counter screen (AID 1920065)
Procedure, shortened: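 Cells were plated and cultured 18 h at 37 C/5% CO2, then loaded with calcium dye for 1 h at 37 C. Compounds in DMSO were pin-transferred in agonist mode, and fluorescence (Ex/Em 480/540) was read kinetically for 3 min at 1 s intervals.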

[6] = p53 small molecule agonists, cell-based qHTS assay with rat liver microsomes (AID 1963578)
Procedure, shortened: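 Quantitative HTS of the Tox21 10K library: p53RE-bla cells, rat liver microsomes plus NADPH at 0.5 mg/mL final each, 16 h at 37 C, beta-lactamase fluorescence detection.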

[7] = p53 small molecule agonists, cell-based qHTS assay with human liver microsomes: qHTS cell viability counter screen (AID 1963579); also: nearly all actives have a fitted effect of over 45% in size
Procedure, shortened: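 Viability of p53RE-bla cells is measured as CellTiter-Glo luminescence following a 16 h, 37 C incubation with compound, liver microsomes from human donors and NADPH.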

[8] = p53 small molecule agonists, cell-based qHTS assay with rat liver microsomes: qHTS cell viability counter screen (AID 1963580); also: nearly all actives have a fitted effect of over 45% in size
Procedure, shortened: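 p53RE-bla HCT-116 cells (4,000/well) rested 5 h at 37 C, then given Tox21 compounds in DMSO with rat liver microsomes (0.5 mg/mL final) plus NADPH (0.5 mg/mL final) for 16 h at 37 C. Viability read by CellTiter-Glo luminescence after 30 min at room temperature.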

[9] = p53 small molecule agonists, cell-based qHTS assay: qHTS cell viability counter screen (AID 1963581); also: nearly all actives have a fitted effect of over 45% in size; also: potency is read from the fitted curve at half-maximal effect
Procedure, shortened: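 p53RE-bla HCT-116 cells were exposed to compounds for 16 h at 37 C; after the beta-lactamase FRET read in the same wells, CellTiter-Glo was added and luminescence (intracellular ATP) read after 30 min at room temperature.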

[10] = p53 small molecule agonists, cell-based qHTS assay (AID 1963582; active = well fitted activation curve with a large enough effect in the signal ratio in the repeat runs, not every such curve was filed as active; the % refers to the signal ratio)
Procedure, shortened: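 p53RE-bla beta-lactamase reporter cells rested 5 h at 37 C/5% CO2, then received compounds in DMSO by pin transfer and were incubated 16 h at 37 C. LiveBLAzer B/G FRET substrate was loaded for 2 h at room temperature before fluorescence reading.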

[11] = molecular target: 5-hydroxytryptamine receptor 2A (Homo sapiens) (UniProt P28223); assay: 5-hydroxytryptamine receptor 2A (HTR2A) small molecule antagonists, cell-based qHTS assay (AID 1963586); also: nearly all actives have a fitted effect of over 45% in size; also: potency is read from the fitted curve at half-maximal effect
Procedure, shortened: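 Antagonist-mode intracellular calcium assay: DOI (4 nM) added after 5 min compound pre-incubation at room temperature to dye-loaded HTR2A-CHO cells. Fluorescence followed for 3 min, sampled every second.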

[12] = molecular target: 5-hydroxytryptamine receptor 2A (Homo sapiens) (UniProt P28223); assay: 5-hydroxytryptamine receptor 2A (HTR2A) small molecule agonists, cell-based qHTS assay (AID 1963587); also: nearly all actives have a fitted effect of over 30% in size
Procedure, shortened: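 HTR2A-CHO cells, plated 18 h at 37 C/5% CO2, dye-loaded 1 h at 37 C; compounds in DMSO added by pin tool (agonist mode). Intracellular calcium flux read as kinetic fluorescence on FDSS over 2 min at 1 s intervals.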

[13] = molecular target: Muscarinic acetylcholine receptor M1 (Homo sapiens) (UniProt P11229); assay: Cholinergic receptor muscarinic 1 (CHRM1) small molecule antagonists, cell-based qHTS assay (AID 1963588); also: nearly all actives have a fitted effect of over 40% in size; also: potency is read from the fitted curve at half-maximal effect
Procedure, shortened: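 CHRM1-CHO calcium-flux assay, antagonist mode. Cells were seeded 18 h, dye-loaded 1 h at 37 C and given compound for 5 min at RT, then acetylcholine was added at 50nM. FDSS fluorescence was read 3 min; 15 concentrations, three runs.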

[14] = molecular target: Muscarinic acetylcholine receptor M1 (Homo sapiens) (UniProt P11229); assay: Cholinergic receptor muscarinic 1 (CHRM1) small molecule agonists, cell-based qHTS assay (AID 1963589); also: nearly all actives have a fitted effect of over 35% in size
Procedure, shortened: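 CHO cells stably expressing human CHRM1, seeded 18 h at 37 C/5% CO2, dye-loaded 1 h at 37 C, then given compound in agonist mode; intracellular calcium fluorescence read kinetically at 1 s intervals. Fifteen concentrations, three independent runs.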

[15] = cAMP Responsive Elements (CRE) small molecule agonists, cell-based qHTS assay (AID 1963590)
Procedure, shortened: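 CRE-bla HEK 293T cells in DMEM with 10% dialyzed FBS, NEAA, pyruvate and 25 mM HEPES were plated 18 h at 37 C/5% CO2, then exposed to compounds in DMSO for 3 h before LiveBLAzer B/G FRET substrate addition.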

[16] = cAMP Responsive Elements (CRE) small molecule antagonists, cell-based qHTS assay (AID 1963591; active = well fitted inhibition curve with a large enough effect in the signal ratio in the repeat runs, not every such curve was filed as active; the % refers to the signal ratio)
Procedure, shortened: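 CRE-bla HEK293T cells were plated 18 h at 37 °C/5% CO2, pinned with compound in DMSO, then stimulated with NKH477 at 0.25 uM final for 3 h. LiveBLAzer B/G FRET substrate was added and plates incubated 2 h at room temperature.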

[17] = molecular target: Beta-2 adrenergic receptor (Homo sapiens) (UniProt P07550); assay: Adrenergic beta2 receptor (ADRB2) small molecule antagonists, cell-based qHTS assay (AID 1963592); also: nearly all actives have a fitted effect of over 50% in size; also: potency is read from the fitted curve at half-maximal effect
Procedure, shortened: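 Cells (CHO, stable ADRB2 overexpression) incubated 18-20hr at 37C; compounds added from DMSO; agonist mix (1nM isoproterenol, 100uM IBMX, 25uM Ro-20-1724) added; 0.5hr RT; d2-cAMP and anti-cAMP-cryptate added; 1hr RT; 665/615 nm read.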

[18] = molecular target: Beta-2 adrenergic receptor (Homo sapiens) (UniProt P07550); assay: Adrenergic beta2 receptor (ADRB2) small molecule agonists, cell-based qHTS assay (AID 1963593);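 also: CHO cells stably overexpressing human ADRB2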
Procedure, shortened: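 CHO cells stably over-expressing ADRB2 were plated overnight at 37C, then dosed with compounds plus a stimulation mix containing 100uM IBMX and 25uM Ro-20-1724 for 0.5hr at room temperature. cAMP was measured by HTRF competition, 1hr.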

[19] = molecular target: D(2) dopamine receptor (Homo sapiens) (UniProt P14416); assay: Dopamine D2 receptor (DRD2) small molecule agonists, cell-based qHTS assay (AID 1963594); also: nearly all actives have a fitted effect of over 35% in size
Procedure, shortened: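 HEK293 cells stably expressing DRD2 were cultured 24 h at 37 C, then given Ro20-1724 (0.1 mM final) and compounds for 10 min at room temperature. NKH477 (200nM) was then added for 30 min. cAMP was read by HTRF.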

[20] = molecular target: D(2) dopamine receptor (Homo sapiens) (UniProt P14416); assay: Dopamine D2 receptor (DRD2) small molecule antagonists, cell-based qHTS assay (AID 1963595; active = well fitted inhibition curve with a large enough effect in the signal ratio in the repeat runs, with a control signal flat; the % refers to the signal ratio; also: potency is read from the fitted curve at half-maximal effect)
Procedure, shortened: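 Stable D2 receptor HEK293 line, 24 h after seeding. Compound preincubated 10 min, then quinpirole (12 nM) with forskolin analogue NKH477 (200 nM), 30 min, room temperature. Detection by time-resolved FRET of cAMP.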

Sequence of 5-hydroxytryptamine receptor 2A (Homo sapiens) (P28223 whole entry, looked up): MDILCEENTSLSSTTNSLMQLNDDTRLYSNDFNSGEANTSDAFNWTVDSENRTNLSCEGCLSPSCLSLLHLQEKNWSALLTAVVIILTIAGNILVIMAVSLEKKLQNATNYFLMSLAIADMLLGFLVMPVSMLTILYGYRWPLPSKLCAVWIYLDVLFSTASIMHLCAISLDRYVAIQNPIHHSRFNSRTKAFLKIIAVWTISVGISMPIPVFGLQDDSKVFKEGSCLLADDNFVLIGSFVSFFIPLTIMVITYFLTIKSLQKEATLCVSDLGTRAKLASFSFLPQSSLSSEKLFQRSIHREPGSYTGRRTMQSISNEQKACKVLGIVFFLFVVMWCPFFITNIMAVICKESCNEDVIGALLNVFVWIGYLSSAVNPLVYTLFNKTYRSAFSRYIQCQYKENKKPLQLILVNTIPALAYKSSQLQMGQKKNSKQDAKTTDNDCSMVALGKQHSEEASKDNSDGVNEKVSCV
Sequence of D(2) dopamine receptor (Homo sapiens) (P14416 whole entry, looked up): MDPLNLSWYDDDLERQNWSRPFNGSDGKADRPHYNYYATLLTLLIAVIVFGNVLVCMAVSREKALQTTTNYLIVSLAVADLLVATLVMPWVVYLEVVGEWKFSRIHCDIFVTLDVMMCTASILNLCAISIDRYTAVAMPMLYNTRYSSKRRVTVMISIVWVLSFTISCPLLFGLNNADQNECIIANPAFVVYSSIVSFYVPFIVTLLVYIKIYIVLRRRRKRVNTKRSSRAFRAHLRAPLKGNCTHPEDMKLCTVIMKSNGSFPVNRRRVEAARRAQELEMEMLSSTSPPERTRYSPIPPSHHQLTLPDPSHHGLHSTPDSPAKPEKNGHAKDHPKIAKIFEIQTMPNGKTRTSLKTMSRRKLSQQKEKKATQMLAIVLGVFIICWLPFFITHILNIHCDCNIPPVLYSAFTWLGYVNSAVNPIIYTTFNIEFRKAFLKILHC
Sequence of Gonadotropin-releasing hormone receptor (Homo sapiens) (P30968 whole entry, looked up): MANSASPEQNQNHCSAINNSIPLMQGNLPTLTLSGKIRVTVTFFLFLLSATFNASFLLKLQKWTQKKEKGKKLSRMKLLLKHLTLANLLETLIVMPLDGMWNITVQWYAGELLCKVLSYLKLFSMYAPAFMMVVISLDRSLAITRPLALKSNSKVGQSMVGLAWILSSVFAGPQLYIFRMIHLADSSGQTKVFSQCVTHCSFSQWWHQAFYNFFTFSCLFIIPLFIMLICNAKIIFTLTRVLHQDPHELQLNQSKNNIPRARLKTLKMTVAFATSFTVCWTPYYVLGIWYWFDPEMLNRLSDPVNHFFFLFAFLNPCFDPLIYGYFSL
Sequence of KiSS-1 receptor (Homo sapiens) (Q969F8 whole entry, looked up): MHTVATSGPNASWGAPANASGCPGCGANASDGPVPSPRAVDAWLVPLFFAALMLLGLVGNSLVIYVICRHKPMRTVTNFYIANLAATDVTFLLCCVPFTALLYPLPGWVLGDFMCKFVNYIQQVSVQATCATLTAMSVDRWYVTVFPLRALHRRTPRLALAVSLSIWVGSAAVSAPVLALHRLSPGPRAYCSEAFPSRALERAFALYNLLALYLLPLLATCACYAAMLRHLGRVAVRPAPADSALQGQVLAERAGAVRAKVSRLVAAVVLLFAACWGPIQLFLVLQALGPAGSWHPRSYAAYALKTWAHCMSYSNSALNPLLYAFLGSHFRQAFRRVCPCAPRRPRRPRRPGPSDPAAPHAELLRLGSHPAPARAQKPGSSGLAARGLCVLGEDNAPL
Sequence of Beta-2 adrenergic receptor (Homo sapiens) (P07550 whole entry, looked up): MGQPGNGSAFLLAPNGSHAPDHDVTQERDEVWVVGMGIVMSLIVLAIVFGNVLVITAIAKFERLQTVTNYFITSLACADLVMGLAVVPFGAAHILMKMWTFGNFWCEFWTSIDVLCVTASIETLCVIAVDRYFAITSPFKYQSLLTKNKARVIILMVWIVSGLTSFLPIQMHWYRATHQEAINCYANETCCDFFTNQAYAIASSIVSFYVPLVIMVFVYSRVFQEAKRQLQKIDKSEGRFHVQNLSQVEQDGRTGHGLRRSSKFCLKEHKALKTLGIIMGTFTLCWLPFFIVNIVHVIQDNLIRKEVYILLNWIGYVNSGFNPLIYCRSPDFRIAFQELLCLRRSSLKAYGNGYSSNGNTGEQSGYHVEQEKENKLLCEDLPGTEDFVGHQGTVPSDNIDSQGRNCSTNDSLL
Sequence of Muscarinic acetylcholine receptor M1 (Homo sapiens) (P11229 whole entry, looked up): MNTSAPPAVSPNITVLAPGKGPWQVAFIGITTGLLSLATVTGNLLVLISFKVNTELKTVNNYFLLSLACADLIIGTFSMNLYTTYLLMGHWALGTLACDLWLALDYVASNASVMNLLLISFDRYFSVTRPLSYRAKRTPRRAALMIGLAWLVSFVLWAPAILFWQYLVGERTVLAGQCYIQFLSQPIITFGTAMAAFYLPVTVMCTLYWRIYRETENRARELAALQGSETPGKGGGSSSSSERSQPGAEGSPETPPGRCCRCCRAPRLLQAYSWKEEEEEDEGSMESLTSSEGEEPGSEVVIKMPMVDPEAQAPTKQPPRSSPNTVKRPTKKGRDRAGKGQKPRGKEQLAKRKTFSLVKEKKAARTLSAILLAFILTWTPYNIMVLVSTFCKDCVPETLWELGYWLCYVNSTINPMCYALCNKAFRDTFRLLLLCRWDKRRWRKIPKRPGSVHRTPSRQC

| Compound | Potency [1] | Potency [2] | Potency [3] | Potency [4] | Potency [5] | Potency [6] | Potency [7] | Potency [8] | Potency [9] | Potency [10] | Potency [11] | Potency [12] | Potency [13] | Potency [14] | Potency [15] | Potency [16] | Potency [17] | Potency [18] | Potency [19] | Potency [20] |
| --- | --- | --- | --- | --- | --- | --- | --- | --- | --- | --- | --- | --- | --- | --- | --- | --- | --- | --- | --- | --- |
| CCC[Si](OC)(OC)OC | inactive | inactive | inactive | inactive | inactive | inactive | inactive | inactive | inactive | inactive | inactive | inactive | inactive | inactive | inactive | inactive | inactive | inactive | inactive | inactive |
| CC(C)(C)CC(C)(C)c1ccc(O)c(Cc2ccc(Cl)cc2Cl)c1 | 8.41 µM (active) | inactive | inactive | inactive | inactive | inactive | inactive | inactive | 8.9 µM (active) | – | inactive | inactive | inactive | inactive | – | – | inactive | inactive | inactive | – |
| CC1CC(=O)NN=C1c1ccc(NCC(C)(C)NCC(O)COc2cc(Cl)ccc2C#N)cc1 (configuration not stated) | inactive | inactive | inactive | inactive | inactive | inactive | inactive | inactive | inactive | inactive | inactive | inactive | inactive | inactive | – | – | 5.31 µM (active) | – | – | inactive |
| CCCOc1ccc2c(c1)CC[C@@H]1[C@@H]2CC[C@]2(C)C(OC)CC[C@@H]12 (some centres not stated) | inactive | inactive | inactive | inactive | inactive | inactive | inactive | inactive | inactive | inactive | – | inactive | inactive | inactive | inactive | – | inactive | inactive | inactive | – |
| CC(=O)OC(C(=O)c1ccccc1)c1ccccc1 (configuration not stated) | inactive | inactive | inactive | inactive | inactive | inactive | inactive | inactive | inactive | inactive | 0.0011 µM (active) | inactive | inactive | inactive | inactive | – | inactive | – | inactive | inactive |
| CCN(CC)c1cccc(O)c1 | inactive | 11.1 µM (active) | inactive | inactive | inactive | inactive | inactive | inactive | inactive | inactive | inactive | – | inactive | inactive | inactive | inactive | inactive | – | inactive | inactive |
| O=C(CCCN1CCN(c2ccc(F)cc2)CC1)NC1c2ccccc2CSc2ccccc21 (configuration not stated) | inactive | inactive | inactive | inactive | inactive | inactive | inactive | inactive | inactive | – | – | inactive | – | inactive | – | – | 7.5 µM (active) | – | – | – |
| NC(=O)n1c(O)c(C(=O)c2cccs2)c2cc(Cl)ccc21 | inactive | 26.6 µM (active) | inactive | inactive | inactive | inactive | inactive | inactive | inactive | – | inactive | inactive | inactive | inactive | – | – | inactive | – | inactive | inactive |
| CC1=CC(=O)/C(=C(/C)O)C(=O)O1 | inactive | inactive | inactive | inactive | inactive | inactive | inactive | inactive | – | inactive | – | inactive | inactive | inactive | – | inactive | inactive | – | inactive | – |
| Cc1oc(-c2ccccc2)nc1CCOc1cccc2c1ccn2CCC(=O)O | inactive | inactive | inactive | inactive | inactive | inactive | inactive | inactive | inactive | – | inactive | – | inactive | inactive | – | – | inactive | – | inactive | inactive |
| FC1(F)C(F)(F)C(F)(F)C2(F)C(F)(F)C(F)(F)C(F)(F)C(F)(F)C2(F)C1(F)F (configuration not stated) | inactive | inactive | inactive | inactive | inactive | inactive | inactive | inactive | – | inactive | inactive | inactive | inactive | inactive | inactive | inactive | inactive | inactive | – | inactive |
| CC1=CC(C)C(C=O)C(C)C1 (configuration not stated) | inactive | inactive | inactive | inactive | inactive | inactive | inactive | inactive | – | inactive | inactive | inactive | inactive | inactive | inactive | inactive | inactive | inactive | inactive | inactive |
| Nc1nc(F)nc2c1ncn2[C@@H]1O[C@H](CO)[C@@H](O)[C@@H]1O | inactive | inactive | inactive | inactive | inactive | inactive | inactive | inactive | inactive | – | – | – | – | – | inactive | inactive | inactive | inactive | inactive | inactive |
| Cc1ccc(NC(=O)c2ccc(CN3CCN(C)CC3)cc2)cc1Nc1nccc(-c2cccnc2)n1 | inactive | inactive | inactive | inactive | inactive | inactive | inactive | inactive | – | inactive | – | – | – | – | – | – | inactive | inactive | – | inactive |
| O=C1NC2CCCCN2C12CCN(CCCN1c3ccccc3CCc3ccc(Cl)cc31)CC2 (configuration not stated) | 29.8 µM (active) | inactive | inactive | inactive | inactive | inactive | inactive | inactive | inactive | – | 0.0365 µM (active) | – | 1.3 µM (active) | inactive | – | – | – | inactive | inactive | 0.335 µM (active) |

Source: PubChem BioAssay (Tox21)
